Screening data (PubChem BioAssay)
AmpC inh detg: blocks E. coli AmpC beta-lactamase in detergent assay | AmpC hydrolysis of nitrocefin, absorbance 480 nm, 0.01% Triton | 370,000 compounds, 0.041% hits | Potency, µM (titrated, usually from 114 µM), for inactives: at the top dose activity change, negative = inhibition, usual class: inhibitors | P00811;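 further: 0% = no-compound wells and -100% = no-enzyme wells; nearly all actives have a fitted effect of over 25% in size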
Target sequence (P00811 whole entry, looked up): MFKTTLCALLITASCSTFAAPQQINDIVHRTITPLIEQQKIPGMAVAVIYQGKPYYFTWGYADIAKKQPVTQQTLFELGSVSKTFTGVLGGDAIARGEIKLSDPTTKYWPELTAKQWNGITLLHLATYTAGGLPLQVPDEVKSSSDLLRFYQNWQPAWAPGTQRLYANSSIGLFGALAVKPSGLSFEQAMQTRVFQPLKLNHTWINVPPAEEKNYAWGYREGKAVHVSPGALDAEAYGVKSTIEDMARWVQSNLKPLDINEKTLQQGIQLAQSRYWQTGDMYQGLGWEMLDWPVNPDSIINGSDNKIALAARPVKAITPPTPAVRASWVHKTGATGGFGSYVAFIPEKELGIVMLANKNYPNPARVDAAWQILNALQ
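AmpC (5.3 nM in the dispensed reagent) in 20 mM phosphate pH 7.0 with 0.01% (detergent screen) or 0.0001% Triton X-100 was preincubated with compounds for 15 min at room temperature. Nitrocefin was then added from an 800 uM solution, and hydrolysis was followed at 480 nm.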
AmpC no deterg: inhibitors of E. coli AmpC beta-lactamase without detergent. P00811. AmpC nitrocefin hydrolysis, absorbance 480 nm, 0.0001% Triton. Potency, µM (top dose mostly 57.1 µM), for inactives: top-dose activity change, negative = inhibition, usual class: inhibitors. 330,000 compounds, 0.52% hits. AID 485341;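 further: plate controls were no compound for no effect and no enzyme for full effect; nearly all actives have a fitted effect of over 20% in size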
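AmpC (5.3 nM in the dispensed reagent) in 20 mM phosphate pH 7.0 with 0.01% (detergent screen) or 0.0001% Triton X-100 was preincubated with compounds for 15 min at room temperature. Nitrocefin was then added from an 800 uM solution, and hydrolysis was followed at 480 nm.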
VACV mCherry inh: vaccinia inhibition (mCherry reporter) | Vaccinia virus mCherry reporter infection, fluorescence | Potency, µM (series often up to 36.5 µM), without a hit: top-dose activity change, negative = inhibition, most hits filed as inhibitors | 310,000 compounds, 0.63% hits; calls by dose curve; tested in A549 cells; further: on the % scale 0 is the no-effect control and ±100 the full control effect; nearly all actives have a fitted effect of over 35% in size
SARS PLP yeast: inhibitors of SARS-CoV papain-like protease in yeast; S. cerevisiae expressing SARS-CoV PLpro, growth rescue; Potency, µM (top dose mostly 32.9 µM), without a hit: at the highest dose activity, positive = growth rescue, most hits filed as activators; 330,000 compounds, 0.19% hits; AID 485353; calls by dose curve; further: 0% is about no effect; nearly all actives have a fitted effect of over 55% in size
VACV Venus inh: vaccinia inhibition (Venus reporter). 330,000 compounds, 0.46% hits. Vaccinia virus Venus reporter expression, fluorescence. Potency, µM (series often up to 36.5 µM), for inactives: at the top dose activity change, negative = inhibition, hits mostly inhibitors; calls by dose curve; tested in A549 cells; further: on the % scale 0 is the no-effect control and ±100 the full control effect; nearly all actives have a fitted effect of over 30% in size
AMA1-RON2 inh: disrupts binding of P. falciparum AMA1 to RON2; AlphaScreen AMA1-biotinylated RON2 peptide binding; Potency, µM (highest dose often 58.2 µM), for the others: at the top dose activity change, negative = inhibition, most hits filed as inhibitors; 360,000 compounds, 0.2% hits;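 further: 0% = vehicle wells and -100% = peptide control; nearly all actives have a fitted effect of over 45% in size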
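AMA1 (3D7) with his tag at 25 nM final met compounds first, then biotinylated RON2 peptide at 25 nM; detection used donor plus acceptor beads, 10 µg/mL apiece, read by AlphaScreen after 30 min at room temperature.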
* marks the source's active call; other numbers are inactive results; i = inactive; ? = inconclusive; . = no result shown. A selection: hits, their analogues and other compounds. The true share with any hit is near 1.3%. Unless noted, the call rests on the fitted dose curve; in most records, active means well fitted curve in the direction sought with a large enough effect; inconclusive means small, poorly fitted or top-dose-only effect, or another doubt; inactive means no such curve, though single readings can be large; an effect the other way counts as inactive or inconclusive. Potency means the concentration at half of the fitted maximal effect.

SMILES	AmpC inh detg	AmpC no deterg	VACV mCherry inh	SARS PLP yeast	VACV Venus inh	AMA1-RON2 inh
CC(=O)Nc1sc(N/N=C/c2ccc(O)cc2)nc1-c1ccc(C)cc1	-1.8%	-41.6%	.	1.6%	.	73.3%
Cc1cc(CNC(=O)c2cnn(-c3ncc4c(n3)-c3ccccc3CC4)c2C2CC2)on1	.	.	-20.3%	.	-9.2%	.
O=C(Cc1ccc2c(c1)OCO2)N1CCOc2ccc(CN3CCOCC3)cc2C1	.	.	-3.0%	.	11.8%	.
CN1CCN(Cc2cc(COCc3ccccc3)c3cccnc3c2O)CC1	?	36.4%	28.2µM*	3.9%	?	-46.4%
Clc1cccc(OCCN2CCN(CCOc3cccc(Cl)c3)CC2)c1	?	139.9%	-9.1%	-30.4%	-22.2%	17.8µM*
O=C(Nc1ccccc1)Nc1nc(-c2ccccc2)cs1	-7.3%	-31.7%	.	-0.8%	.	6.1%
CSc1nnc([C@@H]2CCCN2C(=O)OC(C)(C)C)o1	1.7%	12.2%	-1.7%	-0.5%	-9.5%	2.4%
O=C(COc1cccc(F)c1)Nc1nc(-c2ccccn2)cs1	.	.	11.2µM*	.	?	55.6%
Cc1ccc(C2=NC(=O)/C(=C/c3cc(O)c(O)c(Br)c3)S2)cc1	1.5%	17.8µM*	?	6.31µM*	-7.5%	?
CCN(c1ccccc1)S(=O)(=O)c1ccc(Cl)c(NC(=O)COC(=O)c2cc(O)c3ccccc3c2O)c1	-3.1%	3.98µM*	.	-5.5%	.	.
Cc1cc2nc(N3CCC(NC(C)c4nc(-c5ccccn5)no4)CC3)nc(C)c2cc1C (stereo not given)	.	.	-17.2%	.	-12.8%	.
CCOC(=O)N1CCN(C(=O)CSc2nnc(-c3ccc(C(C)(C)C)cc3)o2)CC1	?	-3.8%	5.62µM*	-18.0%	?	8.9%
Cc1ccc(C)c(NC(=O)CSc2nc3nc(-c4cccs4)cc(C(F)(F)F)c3c(=O)[nH]2)c1	-0.7%	3.55µM*	-24.3%	2.2%	-16.1%	-10.3%
CC1CN(CCOc2ccc(Cl)cc2Cl)CC(C)O1 (stereo not given)	-6.7%	54.6%	-0.1%	-7.9%	-10.6%	-7.2%
COC(=O)c1ccc(CSc2nc3ccc(Cl)cc3[nH]2)o1	-3.6%	-31.0%	.	8.6%	-16.0%	-14.1%
CC(=O)Oc1ccc2ccccc2c1C(NC(=O)Cc1ccccc1)c1ccc(Cl)cc1 (stereo not given)	-4.7%	-24.2%	28.2µM*	-19.9%	?	-10.5%
O=C(COc1ccc(F)cc1)Nc1nc(-c2ccccn2)cs1	?	-8.8%	-28.5%	3.2%	-12.3%	25.7%
O=[N+]([O-])c1ccc(O)c(C(C#Cc2ccccc2)N2CCOCC2)c1 (stereo not given)	-3.1%	8.91µM*	i	-7.8%	-19.2%	0.2%
O=C1N[C@H](Cc2ccccc2)COC(=O)[C@@H](Cc2ccc(F)cc2)CC/C=C/C[C@H]1CC(=O)N(CCO)Cc1ccccc1	.	164.6%	i	-27.2%	-27.6%	-4.8%
COc1ccc(NC(=O)Nc2nnc(CC(=O)Nc3ccccc3)s2)cc1	0.5%	-36.7%	.	-1.3%	.	0.0%
O=C(Nc1nc(-c2ccccc2)cs1)Nc1ccc(F)cc1F	-2.1%	20µM*	-26.9%	-13.0%	-12.2%	-6.2%
CCc1cccc(CC)c1NC(=S)NCCc1ccc(O)c(O)c1	-7.4%	-39.3%	.	4.0%	.	68.5%
O/C=c1\ccc2cccc3nc(C(F)(F)F)nc1c23	1.2%	12.6µM*	-8.3%	-0.1%	9.6%	?
COc1ccc(C2=NN(C(=S)Nc3ccccc3)C(c3ccccc3)C2)cc1 (stereo not given)	-5.3%	25.1µM*	-12.5%	20.4%	-11.5%	-12.5%
C=CC(=O)Nc1ccc(CN2C(=O)N(c3c(Cl)c(OC)cc(OC)c3Cl)Cc3cnc(NCCCCN(CC)CC)nc32)cc1	.	146.1%	?	-3.7%	3.16µM*	-27.6%
SMILES	AmpC inh detg	AmpC no deterg	VACV mCherry inh	SARS PLP yeast	VACV Venus inh	AMA1-RON2 inh
CCc1cc[n+](CC(=O)c2ccc(F)cc2)cc1C(=O)O	.	.	-15.8%	.	-9.8%	.
O=S(=O)(CCc1nc2ccccc2o1)c1ccc2ccccc2c1	-5.3%	-20.0%	.	-1.7%	-24.5%	1.2%
COc1ccc(CN2CCOc3ccc(CN4CCC(Oc5cccnc5)CC4)cc3C2)cc1	.	.	-11.7%	.	-24.7%	.
c1ccc(-c2cnnc(-c3ccccn3)n2)cc1	.	.	-9.1%	.	-7.6%	10µM*
Cc1ccc2c(c1N)C(=O)c1ccccc1C2=O	-4.2%	-10.0%	-13.8%	0.0%	53.3%	?
O=C(O)CC1Oc2ccc(Cl)cc2NC1=O (stereo not given)	?	11.2µM*	.	0.3%	.	-3.3%
CS(=O)(=O)N(Cc1ccco1)CC(O)Cn1cc(C=O)c2ccccc21 (stereo not given)	?	0.2%	.	10µM*	.	-1.2%
CC1=C(C(=O)OC(C)C)C(c2ccncc2)n2ncnc2N1 (stereo not given)	-2.8%	.	.	.	-9.1%	2.7%
O=C(CSc1nc2nc(-c3cccs3)cc(C(F)(F)F)c2c(=O)[nH]1)Nc1ccc(F)c(F)c1	5.4%	-40.3%	-24.2%	-0.4%	?	-4.4%
CN(C)CCCNS(=O)(=O)c1ccc(NC2CCCCCC2)c([N+](=O)[O-])c1	-1.6%	103.8%	8.91µM*	-0.9%	-19.5%	-4.8%
CCOc1cccc(C2C=C(c3ccc4c(c3)OCO4)NC(c3ccccc3Cl)N2)c1O (stereo not given)	.	.	-0.6%	.	-7.5%	.
CCC1CSC(Nc2ccc(C(=O)/C=C/c3ccc(OC)c(OC)c3)cc2)=N1 (stereo not given)	-3.4%	-12.0%	11.2µM*	-40.7%	?	3.7%
Cc1cc(Cl)ccc1Oc1ccccc1C(=O)CC#N	9.6%	3.98µM*	-12.7%	-3.8%	-16.2%	4.4%
C[C@@H]1C[C@@H]([C@H](O)CC2CC(=O)NC(=O)C2)C(=O)[C@@H](C)C1	2.7%	-4.7%	0.316µM*	4.9%	0.282µM*	6.6%
CCCCOCc1cc(CN2CCN(c3cccc(Cl)c3)CC2)c(O)c2ncccc12	28.2%	.	?	.	-27.0%	.
CCn1c(C(=O)NCc2ccc(F)cc2)cc2oc3ccccc3c21	18.9%	.	-16.3%	.	10.1%	.
CN(C)S(=O)(=O)N1CCN(S(=O)(=O)c2ccc(F)cc2)CC1	2.8%	-16.2%	i	1.7%	-7.1%	1.4%
NNc1nc(C(F)(F)F)nc2ccccc12	-0.6%	-13.5%	-1.0%	-2.1%	5.8%	51.9%
O=C(Nc1nc(-c2ccccn2)cs1)Nc1ccc(F)cc1F	-0.3%	87.2%	3.98µM*	-14.9%	?	87.7%
COC(=O)C1CCN(c2nc(CN(C)C3CCOC3)nc3cc(OC)c(OC)cc23)CC1 (stereo not given)	.	.	2.9%	.	13.0%	.
